According to PubChem BioAssay AID1203 (The Scripps Research Institute Molecular Screening Center, 2008):
Among all 200,000 compounds or so, about 80 (0.04%) were called active.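 How the source made its calls: active means activation above the mean across all tested compounds plus 3 SD, cutoff set per campaign (cut at about 5.5% in these data); inactive means the rest.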 The entries come from a sample that favours actives as a whole.

Assay: Hsp70 promoter-driven reporter induction – cell-based, HeLa, Hsp70 promoter luciferase, luminescence, 10 µM, primary screen (AID 1203);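 further: 100% = MG132 at 30 µM as the positive control and 0% = DMSO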
Conditions: at 10 µM, stronger effect = higher value, scaled: vehicle 0, proteasome-inhibitor control 100%

activation, inactive:
CCOc1ccc(-c2n[nH]c(C)c2-c2ccccn2)c(O)c1 -0.39%
OCCC1CN(Cc2cccc(O)c2)CCN1CCc1ccccc1 (stereo not drawn) 0.03%
COc1ccc(OCC(O)CNC(=O)Nc2ccc(Cl)cc2)cc1 (stereo not drawn) -0.12%
O=C(Nc1cccc(Cl)c1)Nc1ccccc1NS(=O)(=O)c1cccs1 -0.23%
CC(C)Oc1ccccc1C(=O)NC(CO)C(=O)O (stereo not drawn) 0.09%
Cc1cc(NC(C)C)n2c(nc3ccccc32)c1C#N -0.27%
NNC(=O)c1cnn(-c2ccccc2)c1C(F)(F)F 0.08%
Cc1ccnc(SCC(N)=O)n1 -0.02%
O=C(CSc1ccc([N+](=O)[O-])cn1)Nc1ccc(N2CCOCC2)cc1 -0.24%
Cc1ccc(C(=O)/C=C/c2c(C)nn(-c3ccccc3)c2Cl)cc1 -0.32%
CSc1ccc(/C=C/C(=O)NC23CC4CC(CC(C4)C2)C3)cc1 -0.25%
c1ccc(-n2nnnc2NC2CCCCCC2)cc1 -0.52%
CC1Cc2ccccc2N1C(=O)CSc1nnc(-c2ccc(S(=O)(=O)N3CCCC3)cc2)n1C (stereo not drawn) 0.16%
O=S(=O)(c1ccc(F)cc1)n1ccc(-c2cnc(-c3ccccc3)s2)n1 -0.1%
CC1CC(C)(C)NC(=S)N1CCC(=O)N1CCN(Cc2ccccc2)CC1 (stereo not drawn) -0.64%
O=C(O)c1n[nH]nc1-c1ccccc1 -0.44%
Cc1ccc(N2C(=O)C(NC(=O)c3c(F)cccc3F)(C(F)(F)F)C3=C2CC(C)(C)CC3=O)cc1 (stereo not drawn) -0.33%
O=C(CN1C(=O)NC2(CCCC2)C1=O)NCC1CCCO1 (stereo not drawn) 0.18%
CCc1cc2c(=O)c(-c3ccc(F)cc3)c(C(F)(F)F)oc2cc1OCC(=O)O -0.05%
CCCC(C)C(=O)NCc1ccncc1 (stereo not drawn) 0.15%
Cn1nc(C(F)(F)F)c2cc(C(=O)N3CCOCC3)sc21 0.19%
CCC(=O)NC(Nc1cc(C)ccn1)(C(F)(F)F)C(F)(F)F -0.11%
O=C(CC1C(=O)NCCN1Cc1ccc(-c2ccccc2)cc1)NCc1ccncc1 (stereo not drawn) -0.07%
NS(=O)(=O)c1ccc(CCNC(=S)Nc2ccc(S(N)(=O)=O)cc2)cc1 0.04%
C/C(CC(=O)Nc1cccc(F)c1)=N\NC(=O)C(=O)NC1CCCCC1 -0.18%
O=C(NNC(=S)Nc1ccc(Br)cc1Cl)c1ccco1 -0.21%
CCOC(=O)c1c(CN(C)C)n(-c2ccccc2)c2cc(Br)c(O)cc12 -0.03%
COc1cccc(-c2nn(-c3ccccc3)cc2/C=C(\C#N)C(=O)NCCCn2ccnc2)c1 -0.06%
